Screens deposited in PubChem by several laboratories.
Rows were chosen to be rich in hits. Some 1.7% of all compounds tested hit in one or more screens of this group.
Sa ugtP lethal: compounds lethal to S. aureus RN4220 ugtP deletion mutant. growth inhibition, % (test concentration not listed). OD600 growth, 16 h. hit rate 0.54% among 330,000. AID 1259309; in the data active means growth inhibition above about 68%;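 further: plate controls were untreated wells for no effect and antibiotic for full effect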
PfHsp40 yeast: rescue of PfHsp40-mediated yeast toxicity. growth rescue, % at 12.5 µM. hit rate 0.68% among 340,000. S. cerevisiae expressing PfHsp40, growth rescue, ATP luminescence; in the data active means growth rescue above about 28%, passing the limit was not always enough; inconclusive means no clear call, values can overlap the other calls;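 further: yeast W303a lacking pdr1 and pdr3 grown in galactose medium; growth measured after three days at 30 °C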
RN4220 kill: S. aureus RN4220 growth inhibition | OD600, 16 h | hit rate 0.33% among 330,000 | inhibition, % (no concentration beside the values); in the data active means inhibition above about 85%;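 further: plate controls were untreated cells for no effect and reference antibiotic for full effect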
CCHF vOTU inh: blocks the CCHF virus ovarian tumor domain protease. hit rate 0.55% among 370,000. inhibition, % at 11.5 µM. CCHFV vOTU protease, Pep-AMC fluorescence; in the data active means inhibition above about 30%; further: 0% = vehicle wells with enzyme and 100% = no enzyme wells
Mtb hypoxia rep: Mtb hypoxia fluorescent reporter inhibition; M. tuberculosis hypoxia-regulated fluorescent reporter, fluorescence; fluorescence inhibition, % (concentration not given with the values); hit rate 0.1% among 300,000; in the data active means fluorescence inhibition mostly above about 23%, no sharp cut-off; inactive means mostly below about 17%
BH1578 lux ind: induces V. cholerae light production without autoinducers; AID 588436; activation, % at 18.7 µM; hit rate 0.16% among 350,000; V. cholerae BH1578 lux reporter, luminescence, 6 h; in the data active means activation mostly above about 9.7%, no sharp cut-off; inconclusive means no clear call, values can overlap the other calls; inactive means mostly below about 3.7%
An asterisk follows results filed as active.

What do the screens show for `Cn1ncc(Cl)c1C(=O)NN=Cc1cc2c(cc1[N+](=O)[O-])OCO2`?
Sa ugtP lethal: 4.3; RN4220 kill: 4.0; Mtb hypoxia rep: 11.7

How did Cc1cc(=O)[nH]c(NN=Cc2cn(CCC#N)nc2-c2ccccc2)n1 do in these assays?
Sa ugtP lethal: 6.7; RN4220 kill: 4.0; Mtb hypoxia rep: -1.4

Results for CC(C)(C)c1ccc(OCc2ccc(C(=O)Nc3cccnc3)o2)cc1 ?
Sa ugtP lethal: 4.5; PfHsp40 yeast: 36.8*; RN4220 kill: -7.9; CCHF vOTU inh: 1.8; Mtb hypoxia rep: 2.3; BH1578 lux ind: -0.5

How did O=C(NNc1c2ccccc2nc2ccccc12)c1cccc(O)c1 do in these assays?
Sa ugtP lethal: -4.8; PfHsp40 yeast: 0.7; RN4220 kill: 0.4; CCHF vOTU inh: 6.1; Mtb hypoxia rep: 25.5; BH1578 lux ind: -0.3

What do the screens show for `COc1cc(C(=O)NN=Cc2ccc3c(c2)c2ccccc2n3C)ccc1O`?
Sa ugtP lethal: 85.8*; RN4220 kill: 90.7*; Mtb hypoxia rep: 12.9

How did CNCCC(Oc1cccc2ccccc12)c1cccs1 (stereo not given) do in these assays?
Sa ugtP lethal: -3.7; RN4220 kill: 0.0; Mtb hypoxia rep: 7.0

Results for O=C(N/N=C\c1cccc([N+](=O)[O-])c1O)C1COc2ccccc2O1 (stereo not given) ?
PfHsp40 yeast: 42.2*; CCHF vOTU inh: -6.5; BH1578 lux ind: -0.2

What do the screens show for `CCn1cc(C(=O)O)c(=O)c2cc(F)c(N3CCN(C(=S)NC(=O)c4ccccc4Cl)CC3)cc21`?
Sa ugtP lethal: 99.6*; PfHsp40 yeast: -0.3; RN4220 kill: 99.6*; CCHF vOTU inh: 5.9; Mtb hypoxia rep: 8.4; BH1578 lux ind: -0.4

Results for COc1cccc(-c2nnc(NC(=O)c3ccc(Cl)s3)o2)c1 ?
Sa ugtP lethal: 100.2*; PfHsp40 yeast: 0.8; RN4220 kill: 100.0*; CCHF vOTU inh: 4.6; Mtb hypoxia rep: 3.1; BH1578 lux ind: -0.3

Results for O=[N+]([O-])c1cccnc1C1OCCO1 ?
CCHF vOTU inh: 1.2; BH1578 lux ind: inactive

How did O=C(CN1CCN(Cc2ccc(F)cc2Cl)C1=O)NCCc1ccccc1 do in these assays?
Sa ugtP lethal: 3.1; PfHsp40 yeast: 0.4; RN4220 kill: 6.6; CCHF vOTU inh: 16.9; Mtb hypoxia rep: 6.2; BH1578 lux ind: -0.3

Results for CCc1ccc(N2C(=O)CN(Cc3ccc(OC)c(OC)c3)C2=S)cc1 ?
Sa ugtP lethal: -1.6; PfHsp40 yeast: 31.4*; RN4220 kill: 3.5; CCHF vOTU inh: -4.3; Mtb hypoxia rep: 4.1; BH1578 lux ind: -0.4

Results for C=CC[C@@H](Cc1ccc(F)cc1)C(=O)OC[C@@H]1CCCN1C(=O)[C@H](CC=C)CC(=O)N(CCO)Cc1ccccc1 ?
PfHsp40 yeast: 36.6*; CCHF vOTU inh: 11.1; BH1578 lux ind: inactive

Results for CCOC(=O)C1=CN2CCCC2CC1=O (stereo not given) ?
Sa ugtP lethal: 4.7; RN4220 kill: 4.0; Mtb hypoxia rep: 6.8

How did COc1ccc(CC(=O)Nc2ccc(OC)nc2)cc1 do in these assays?
Sa ugtP lethal: 6.4; PfHsp40 yeast: -0.6; RN4220 kill: -0.1; CCHF vOTU inh: -0.7; Mtb hypoxia rep: 6.7; BH1578 lux ind: -0.3

What do the screens show for `CCOc1cc(C=NNC(=O)c2ccccn2)ccc1OC(=O)c1ccc(F)cc1`?
Sa ugtP lethal: 1.9; RN4220 kill: 4.5; Mtb hypoxia rep: 11.3

Results for CCc1nn(C(C)C(=O)N2CC(C)CC(C)C2)c(=O)c2cc3occc3n12 (stereo not given) ?
Sa ugtP lethal: -8.8; PfHsp40 yeast: -1.6; RN4220 kill: 5.6; CCHF vOTU inh: -0.4; Mtb hypoxia rep: -0.7; BH1578 lux ind: inactive

Results for O=C1CCCC(=NNC(=O)C2CCN(S(=O)(=O)c3cccs3)CC2)C1 ?
Sa ugtP lethal: 5.9; RN4220 kill: 1.6; Mtb hypoxia rep: 3.8

Results for COc1ccc(-c2csc(NC(=O)c3ccccc3F)n2)cc1 ?
Sa ugtP lethal: 14.9; PfHsp40 yeast: 6.1; RN4220 kill: -6.9; CCHF vOTU inh: -8.9; Mtb hypoxia rep: 16.6; BH1578 lux ind: inactive

What do the screens show for `O=C(NN=Cc1ccc([N+](=O)[O-])o1)c1cc2c(ccc3ccccc32)o1`?
Sa ugtP lethal: 98.5*; RN4220 kill: 98.2*; Mtb hypoxia rep: -5.9

How did Cn1c(NN=Cc2cccs2)cc(=O)n(C)c1=O do in these assays?
Sa ugtP lethal: -10.8; RN4220 kill: -0.3; Mtb hypoxia rep: 3.3

Results for O=C(O)CCN1C(=O)/C(=C/c2cn(-c3ccccc3)nc2-c2cccs2)SC1=S ?
Sa ugtP lethal: 93.3*; RN4220 kill: 38.1; CCHF vOTU inh: -9.4; Mtb hypoxia rep: 7.0; BH1578 lux ind: -0.7

How did O=C(O)CCN1C(=O)/C(=C\c2ccncc2)SC1=S do in these assays?
Sa ugtP lethal: 14.4; PfHsp40 yeast: -1.6; RN4220 kill: 7.9; CCHF vOTU inh: 0.7; Mtb hypoxia rep: 37.6*; BH1578 lux ind: inactive

How did C=CCNC(=S)N1CCC(Cc2ccccc2)CC1 do in these assays?
Sa ugtP lethal: 7.2; PfHsp40 yeast: 90.6*; RN4220 kill: -0.9; CCHF vOTU inh: -8.5; Mtb hypoxia rep: 13.8; BH1578 lux ind: -0.5

How did COc1cc(C=NN=C(N)c2nonc2N)cc(OC)c1OC do in these assays?
Sa ugtP lethal: 6.1; RN4220 kill: 5.9; Mtb hypoxia rep: 6.7

What do the screens show for `CCCC1COC(Cn2cncn2)(c2ccc(C)cc2)O1` (stereo not given)?
Sa ugtP lethal: 1.9; PfHsp40 yeast: 132.0*; RN4220 kill: 1.5; CCHF vOTU inh: 4.5; Mtb hypoxia rep: 6.5; BH1578 lux ind: inactive

How did COc1cc(=O)n(C)c2ccccc12 do in these assays?
Sa ugtP lethal: 12.4; PfHsp40 yeast: 1.3; RN4220 kill: 5.3; CCHF vOTU inh: 3.8; Mtb hypoxia rep: -1.0; BH1578 lux ind: 20.7*

What do the screens show for `Cc1cc(C)nc(NC(=O)CSc2nc3cc(Cl)ccc3s2)n1`?
Sa ugtP lethal: -3.1; PfHsp40 yeast: 66.1*; RN4220 kill: 0.1; CCHF vOTU inh: 4.9; BH1578 lux ind: inactive

What do the screens show for `COc1ccc(S(=O)(=O)Nc2ccc3c(c2)CC(=O)N(C(C)CO)CC(C)C(CN(C)C(=O)Nc2ccc4c(c2)OCO4)O3)cc1` (stereo not given)?
Sa ugtP lethal: 8.3; RN4220 kill: 8.2; Mtb hypoxia rep: -1.6

What do the screens show for `COc1cc([N+](=O)[O-])cc(/C=N/NC(=O)C(O)(c2ccccc2)c2ccccc2)c1O`?
PfHsp40 yeast: 30.0*; CCHF vOTU inh: 22.9; BH1578 lux ind: 0.5
